From the supplement of paper PMC3545927
Some of the results follow. No count for the full screen is at hand.

Molecular target: furin, P09958
Assay: furin cleavage Z-score vs untreated control; higher = more cleavage, active = 3.5 or more, inactive = 1 or less, 8 variable residues between constant flanks
Summary of the method: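 Read counts from sequencing released DNA gave abundance for each bead-bound 8-mer peptide–cDNA fusion cut by purified furin over 7.5, 15 or 30 min. The cleavage Z-score compares log counts with furin-free reactions after lowess adjustment and median absolute deviation scaling.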
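Note: purified furin at 1:10 enzyme:substrate in 50 mM HEPES pH 7.5.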

Chain of furin, P09958 (P09958 whole entry): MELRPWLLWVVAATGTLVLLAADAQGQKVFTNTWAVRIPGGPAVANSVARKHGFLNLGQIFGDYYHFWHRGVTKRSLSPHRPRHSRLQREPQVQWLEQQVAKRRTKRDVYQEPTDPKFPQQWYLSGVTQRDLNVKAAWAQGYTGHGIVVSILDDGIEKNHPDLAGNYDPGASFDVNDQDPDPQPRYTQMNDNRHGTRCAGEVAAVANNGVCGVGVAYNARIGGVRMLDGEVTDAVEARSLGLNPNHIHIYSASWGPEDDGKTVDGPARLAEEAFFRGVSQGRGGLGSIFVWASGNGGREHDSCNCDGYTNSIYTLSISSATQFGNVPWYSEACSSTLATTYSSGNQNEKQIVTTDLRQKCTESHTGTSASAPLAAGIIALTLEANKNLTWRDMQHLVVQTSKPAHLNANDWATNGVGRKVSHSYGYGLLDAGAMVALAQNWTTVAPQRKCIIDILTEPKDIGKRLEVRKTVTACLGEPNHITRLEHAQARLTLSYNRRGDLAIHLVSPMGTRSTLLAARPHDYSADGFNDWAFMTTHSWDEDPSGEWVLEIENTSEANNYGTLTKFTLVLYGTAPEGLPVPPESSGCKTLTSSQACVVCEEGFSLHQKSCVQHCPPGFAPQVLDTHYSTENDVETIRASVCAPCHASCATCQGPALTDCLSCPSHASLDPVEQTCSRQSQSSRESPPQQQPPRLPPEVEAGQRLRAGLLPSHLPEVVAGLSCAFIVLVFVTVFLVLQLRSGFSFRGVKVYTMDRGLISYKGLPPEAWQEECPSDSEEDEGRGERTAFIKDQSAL

Sequence | furin cleavage Z-score (7.5 min) | furin cleavage Z-score (15 min) | furin cleavage Z-score (30 min)
CATWGADTAAAGNASASA [HC653] | -1.68 (inactive) | -0.657 (inactive) | 0.025 (inactive)
CATINYTIFKAGNASASA [HC471] | -0.464 (inactive) | -1.13 (inactive) | -1.75 (inactive)
CAKIMSGEVPAGNASASA [HC1094] | 0.645 (inactive) | -1.21 (inactive) | -1.34 (inactive)
CACVREGNASAGNASASA [HC275] | -1.21 (inactive) | -1.14 (inactive) | -0.496 (inactive)
CATGRRKGRSAGNASASA [FS-1290] | 10.3 (active) | 12.1 (active) | 8.69 (active)
CATGRGKPGIAGNASASA [HC906] | -0.769 (inactive) | 0.329 (inactive) | 1.63
CAPCERKGRSAGNASASA [FS-1379] | 5.38 (active) | 8.32 (active) | 6.45 (active)
CAYCFTPSPVAGNASASA [HC414] | -0.826 (inactive) | -2.21 (inactive) | -2.26 (inactive)
CAYTPCSAHLAGNASASA [HC2469] | -1.25 (inactive) | -1.32 (inactive) | -1.27 (inactive)
CALMTHFFSVAGNASASA [HC1583] | -2.19 (inactive) | -1.38 (inactive) | -1.85 (inactive)
CARKMRDDERAGNASASA [FS-1904] | 0.00727 (inactive) | -0.39 (inactive) | -1.4 (inactive)
CADEMEECSQAGNASASA [HC1791] | 6.21 (active) | -2.13 (inactive) | -5.81 (inactive)
CARKKRAAGQAGNASASA [FS-1727] | 10.8 (active) | 11.8 (active) | 8.92 (active)
CARKKRFAKQAGNASASA [FS-2692] | 5.98 (active) | 8.51 (active) | 8.88 (active)
CARKKRLEEQAGNASASA [FS-1857] | -0.193 (inactive) | 1.1 | 0.0714 (inactive)
CARKKRWAERAGNASASA [FS-3257] | 8.39 (active) | 10.8 (active) | 10.8 (active)

Sequence | furin cleavage Z-score (7.5 min) | furin cleavage Z-score (15 min) | furin cleavage Z-score (30 min)
CATPIAAAGQAGNASASA [HC1639] | -1.29 (inactive) | -1.26 (inactive) | -1.59 (inactive)
CALEMEECSQAGNASASA [HC1785] | 0.133 (inactive) | 0.777 (inactive) | -0.27 (inactive)
CASEMEECSQAGNASASA [HC1797] | 1.23 | -0.566 (inactive) | 0.242 (inactive)
CACLLLLAAGAGNASASA [HC1658] | -0.897 (inactive) | -1.64 (inactive) | -0.912 (inactive)
CACDVVCCSMAGNASASA [HC2120] | -0.0436 (inactive) | -0.677 (inactive) | -0.296 (inactive)
CATTPCSGSNAGNASASA [HC1941] | -1.17 (inactive) | -0.013 (inactive) | -0.852 (inactive)
CAMSTNPKPQAGNASASA [HC161] | 0.554 (inactive) | -0.264 (inactive) | -0.709 (inactive)
CAELSPLLLTAGNASASA [HC491] | -1.56 (inactive) | -0.594 (inactive) | 0.347 (inactive)
CASEPCSAHLAGNASASA [HC2492] | -0.366 (inactive) | -0.474 (inactive) | -0.0579 (inactive)
CARDSRSSERAGNASASA [FS-2654] | -1.62 (inactive) | -0.417 (inactive) | -0.301 (inactive)
CAVHKRSAERAGNASASA [FS-2854] | 2.95 | 4.06 (active) | 5.25 (active)
CARRARHPGQAGNASASA [FS-2448] | 0.222 (inactive) | -1.48 (inactive) | -0.313 (inactive)
CARKRRQTGQAGNASASA [FS-2701] | 9.83 (active) | 11.9 (active) | 7.6 (active)
CARKRRNTIHAGNASASA [FS-2567] | 9.29 (active) | 10.7 (active) | 9.63 (active)
CARKRRETSQAGNASASA [FS-2347] | 13.9 (active) | 14.9 (active) | 10.1 (active)
CARKTRFIIHAGNASASA [FS-2426] | 0.0934 (inactive) | -2.08 (inactive) | 0.575 (inactive)
